Bioassay records deposited in PubChem BioAssay by several laboratories.
Neddylation inh: cullin neddylation inhibition; calls only at 25 µM; actives 0.58% (n = 360,000); TR-FRET cullin neddylation, biochemical; in the data active = inhibition above about 36%
MBD2 DNA inh: MBD2-methylated oligo binding inhibition; Q9UBB5; TR-FRET, MBD2 binding to methylated oligonucleotide; inhibition, % at 4.4 µM; actives 0.31% (n = 370,000); AID 686964; in the data active = inhibition above about 13%
UBC13 polyUb: human UBC13 polyubiquitination inhibition; P61088; UBC13 polyubiquitin chain formation, TR-FRET; inhibition, % at 20 µM; actives 0.47% (n = 330,000); in the data active = inhibition above about 45%, passing the limit was not always enough
UHRF1 binding: UHRF1 methyl-DNA binding inhibition; inhibition, % at 4.4 µM; actives 0.75% (n = 370,000); AID 687016; Q96T88; UHRF1 binding to methylated oligo, TR-FRET;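 also: UHRF1 SRA domain binding a hemimethylated CpG hairpin DNA probe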
UHRF1 ctr MBD2: counter-screen for MBD2 inhibitors: human UHRF1 methylated DNA binding inhibitors; actives 25% (n = 1,000); inhibition, % at 4.4 µM; UHRF1 binding to methylated oligonucleotide, TR-FRET; shares compounds with MBD2 DNA inh;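 also: UHRF1 SRA domain binding a labeled hemimethylated CpG hairpin DNA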
MBD2 DBD conf: confirmation of human MBD2-DBD methylated oligonucleotide binding inhibitors | shares compounds with MBD2 DNA inh | TR-FRET MBD2-DBD binding to methylated oligonucleotide | inhibition, % at 4.4 µM | actives 26% (n = 1,000); in the data active = inhibition above about 14%
Hits are given with their value; n = inactive; x = no result shown; + = active, no number; ! = repeats disagree. The list is not random: actives were taken first. Their share in the collection is about 1.8%. Rule as the data show it, unless noted: active = inhibition above about 21%; inactive = the rest.

SMILES | Neddylation inh | MBD2 DNA inh | UBC13 polyUb | UHRF1 binding | UHRF1 ctr MBD2 | MBD2 DBD conf
Cc1cc(C)c2c(N)c3ccccc3nc2n1 | x | 20.3 | n | 22.0 | 21.2 | 25.1
Cc1ccc(-c2nc3ccc(C)cn3c2CC2CCCCC2)cc1 | n | 13.4 | x | 21.7 | n | n
COc1ccc(S(=O)(=O)N(C)C[C@@H]2Oc3cc(Br)ccc3S(=O)(=O)N([C@H](C)CO)C[C@@H]2C)cc1 | n | n | x | n | x | x
COc1cc2c(cc1OC)-c1c(OC)c(OC)cc3ccnc(c13)C2=O | n | 33.0 | n | 37.5 | 52.8 | 46.4
O=C(Nc1ncc2c(n1)CC(c1cccc(Cl)c1)CC2=O)c1ccco1 (centres undefined) | n | 52.2 | n | 85.8 | n | n
NC(=O)c1ccccc1NC(=O)/C=C/c1ccc(Cl)cc1 | x | n | n | n | x | x
CCC1CCc2c([nH]c3ccccc3c2=O)O1 (centres undefined) | n | 13.3 | n | 21.9 | n | n
Nc1ccc(C(=O)N/N=C/c2cn(Cc3ccccc3F)c3ccccc23)cc1 | n | n | n | n | x | x
CC(=O)Nc1ccc(NC(=O)C(C)OC(=O)C2(c3ccc(Cl)cc3)CCCC2)cc1 (centres undefined) | n | 18.6 | n | 25.1 | n | n
COc1ccc(O)c(/C=N/NC(=O)CCC(=O)Nc2ccc(C)cc2)c1 | n | n | n | n | x | x
O=C(C=Cc1ccco1)c1ccco1 | n | 19.5 | x | 57.6 | n | n
CN(C)CCNC(=O)c1cccc2[nH]c(-c3ccncc3)nc12 | x | 13.2 | x | n | n | 19.8
CN(CC(=O)Nc1ccccc1Cl)C(=O)c1cccc(-n2cccc2)c1 | n | n | n | n | x | x
COc1ccc(N2CCN(C(=O)CNC(=O)Cn3cnc4sc(C)c(C)c4c3=O)CC2)cc1 | n | 86.4 | n | n | n | n
COc1ccc(N2CCN(C(=O)c3ccc4c(c3)CC(c3ccccc3)OC4=O)CC2)cc1 (centres undefined) | n | 13.6 | n | 20.9 | n | n
COc1ccc(C(C)=O)cc1COC(=O)c1ccc2c(c1)OCO2 | n | 13.8 | n | n | n | n
COc1ccccc1C(=O)NC(CCSC)C(=O)NCC(c1cccs1)N(C)C (centres undefined) | n | 14.2 | n | n | n | n
Cc1c2cnn(CC(=O)Nc3c(F)c(F)cc(F)c3F)c(=O)c2c(C)n1Cc1ccccc1F | n | 13.6 | n | n | n | 29.2
C=CCc1ccccc1OCC(O)CN1CCOCC1 (centres undefined) | n | n | n | n | x | x
O=C(O)c1cccc(NC(=S)NC(=O)C(c2ccccc2)c2ccccc2)c1 | n | 14.4 | n | n | n | n
S=c1[nH]nc(Cc2cccc3ccccc23)n1-c1ccccc1 | n | n | n | n | x | x
CCCSC1=N/C(=C\c2ccc([N+](=O)[O-])o2)C(=O)S1 | n | 19.0 | x | 52.3 | 20.8 | n
O=C(C1CC1)N1CCC(C(O)(c2ccccc2)c2ccccc2)CC1 | n | n | n | n | x | x
CN(C)c1ncc(C2=C(Cl)C(=O)C(N3CCCC3)=C(Cl)C2=O)s1 | n | 24.3 | n | 72.6 | 36.4 | 24.0
Cc1ccc2c(c1)nnn2C1CCN(CC(=O)N2CCN(c3ccc(F)cc3)CC2)CC1 | n | n | n | n | x | x
SMILES | Neddylation inh | MBD2 DNA inh | UBC13 polyUb | UHRF1 binding | UHRF1 ctr MBD2 | MBD2 DBD conf
O=S(=O)(NCC1CCCO1)c1ccc(Br)cc1 (centres undefined) | n | n | n | n | x | x
O=S(=O)(NCc1nnc2ccccn12)c1ccc(F)cc1 | n | n | n | n | x | x
CSc1ccc(CN(C)CC(=O)NC(C)c2ccccc2)cc1 (centres undefined) | n | 18.6 | n | n | n | n
O=C(Nc1ccc2c(c1)OCO2)c1cccs1 | n | 40.0 | n | n | n | n
CC(C)OCCCn1c(SC(C)C(=O)NC2CC2)nc2ccccc2c1=O (centres undefined) | n | n | n | n | x | x
CC(=O)Nc1ccc(NC(=O)C(C)OC(=O)C2(c3ccc(F)cc3)CCCC2)cc1 (centres undefined) | n | n | n | n | x | x
CCOC(=O)C1CCN(C(=O)CSc2ccc(Cl)cc2)CC1 | n | n | n | n | x | x
OCC1(CCOc2ccccc2)CCN(CCCn2cccn2)CC1 | n | 13.2 | n | n | n | n
COc1cccc(NC(=O)Nc2nnc(Cc3ccc(F)cc3)s2)c1 | n | 34.1 | n | n | n | n
CN1C2=N[C@@H](c3cccc(C(F)(F)F)c3)CC(=O)N2/C(=C\c2ccccc2)[C@H]1c1ccccc1 | x | 30.7 | x | 50.8 | 28.9 | 23.1
CC(C)c1ccccc1-n1c(SCC(=O)c2ccc3c(c2)NC(=O)CO3)nc2ccccc2c1=O | n | n | n | n | x | x
COc1ccc(CCNC(=O)COc2cccc(-n3cnnn3)c2)cc1 | n | n | n | n | x | x
COc1cc(C(=O)NCCc2cc3c(OC)ccc(OC)c3[nH]c2=O)cc(OC)c1OC | n | n | n | n | x | x
O=C(N/N=C/c1cccc(F)c1)c1cc(-c2ccco2)nc2ccccc12 | + | 23.5 | n | 30.3 | 41.8 | 36.1
O=C(CSC1=NNC(c2ccccn2)S1)Nc1ccc(C(F)(F)F)cc1 (centres undefined) | n | n | n | n | x | x
Cc1cnc(NC(=O)c2cc(-c3ccccc3)nn2-c2ccccc2)s1 | n | 25.1 | x | n | n | n
Cc1ccc(C2CC(=O)Nc3cc4c(cc32)OCO4)o1 (centres undefined) | n | n | n | n | x | x
CCc1ccc(/C=C/C(=O)c2ccc(S(=O)(=O)N(C)C)cc2)cc1 | n | n | n | n | x | x
COc1ccc(N2CCN(C(=O)c3ccc(CS(=O)c4cccc(C)c4)o3)CC2)cc1 (centres undefined) | n | 13.6 | n | 23.3 | n | n
CCC(C)N(C(=O)CCC(=O)Nc1cc(C)on1)C(C(=O)NC(C)(C)C)c1ccccc1Cl (centres undefined) | n | n | n | n | x | x
Cc1ccc(N2CC(C(=O)NC3CCCCCC3)CC2=O)cc1 (centres undefined) | n | n | x | n | x | x
CC(=O)c1cccc(OCC(=O)N(C)CC(=O)NCc2ccco2)c1 | n | 22.3 | n | 49.4 | 43.0 | 17.8
Nc1c(Cl)cc(Cl)cc1C(=O)OCC(=O)N1CCCC1 | x | n | n | n | x | x
Cc1occc1-c1nnc(SCC(=O)Nc2c(F)cccc2F)n1C | n | n | n | n | x | x
O=C(/C=C/c1ccco1)N(c1ccccn1)c1ccccn1 | n | 23.4 | n | 51.9 | 57.4 | 27.5
SMILES | Neddylation inh | MBD2 DNA inh | UBC13 polyUb | UHRF1 binding | UHRF1 ctr MBD2 | MBD2 DBD conf
CC1=C(C(=O)N(C)C)CC(CC(=O)NC(c2ccccc2)c2ccccc2)C(=O)N1Cc1ccc(F)cc1 (centres undefined) | n | 13.5 | x | 23.7 | n | n
CCOc1ccc(-c2c(C(=O)N/N=C/c3ccc(OC(C)C)cc3)nnn2-c2nonc2N)cc1 | n | n | n | n | x | x
CC1(C)S[C@@H]2[C@H](NC(=O)[C@H](N)c3ccccc3)C(=O)N2[C@H]1C(=O)O | n | 47.4! | n | 81.1! | 76.9 | 30.8
CCOC(=O)c1ccc(-c2ccc(/C=N/NC(=O)CN(c3cccc(C)c3)S(C)(=O)=O)o2)cc1 | x | n | n | n | x | x
COc1cccc2nc3c(C(=O)NCCN(C)C)cccc3cc12 | n | 19.4 | x | n | n | 29.9
O=C(Nc1ccc2nc[nH]c2c1)c1ccco1 | n | n | n | n | x | x
O=C(/C=C/c1ccc(-c2ccccc2[N+](=O)[O-])o1)c1ccco1 | n | 14.4 | n | 34.1 | n | n
